Assay [1] is described as follows: antimalarial activity against Dd2 strain (AID 2302;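 active = growth inhibition above 50% at the single 2 µM test dose, taken to imply half-maximal potency below 2 µM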;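 note: 0% = DMSO untreated growth and 100% = chloroquine plus artemisinin killed control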). Particulars: P. falciparum Dd2 in RBCs, LDH growth readout, 72 h; at 2 µM; stronger effect = higher value.
Assay [2] in a line: human hepatoma cell viability loss – ATP luminescence, cytotoxicity control for P. falciparum antimalarial project, primary screen (AID 2303;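 active = inhibition above 50%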;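 note: 0% = DMSO wells and 100% = digitonin-killed cells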). Particulars: HepG2 viability, 24-48 h, at 10 µM, stronger effect = higher value.
Assay [3] addresses L-lactate dehydrogenase (Plasmodium falciparum (isolate CDC / Honduras)) (UniProt Q27743). Description: PfLDH activity inhibition – cell lysate, 3D7 strain, counter-screen for P. falciparum growth inhibition project (AID 2304).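 Note: 0% = vehicle and 100% = reference inhibitor.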 Particulars: P. falciparum 3D7 crude extract, LDH APAD/NBT absorbance; at 2 µM; stronger effect = higher value. A general note: Counterscreens check selectivity or assay interference.

A short description of assay [4]: inhibition of 3D7 malaria parasite growth – strain 3D7 (AID 2306).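 Note: 0% = DMSO wells and 100% = chloroquine plus artemisinin control wells.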 To be noted: P. falciparum 3D7 erythrocytic growth, LDH absorbance, 72 h; at 2 µM; stronger effect = higher value.
In assay [5] the target is Calcium-dependent protein kinase 1 (Plasmodium falciparum (isolate 3D7)) (UniProt P62344). As to the kind of experiment: PfCDPK1 kinase inhibitors, biochemical, TCAMS library (AID 1159585; cut-off not given, nearly all actives have IC50 up to about 0.98 µM;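 note: inhibitors leave more ATP so luminescence rises with inhibition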). Particulars: recombinant PfCDPK1, Kinase-Glo ATP depletion luminescence. A general note: In Kinase-Glo more light means more ATP remaining.
Chain of Calcium-dependent protein kinase 1 (Plasmodium falciparum (isolate 3D7)) (P62344 whole entry, looked up): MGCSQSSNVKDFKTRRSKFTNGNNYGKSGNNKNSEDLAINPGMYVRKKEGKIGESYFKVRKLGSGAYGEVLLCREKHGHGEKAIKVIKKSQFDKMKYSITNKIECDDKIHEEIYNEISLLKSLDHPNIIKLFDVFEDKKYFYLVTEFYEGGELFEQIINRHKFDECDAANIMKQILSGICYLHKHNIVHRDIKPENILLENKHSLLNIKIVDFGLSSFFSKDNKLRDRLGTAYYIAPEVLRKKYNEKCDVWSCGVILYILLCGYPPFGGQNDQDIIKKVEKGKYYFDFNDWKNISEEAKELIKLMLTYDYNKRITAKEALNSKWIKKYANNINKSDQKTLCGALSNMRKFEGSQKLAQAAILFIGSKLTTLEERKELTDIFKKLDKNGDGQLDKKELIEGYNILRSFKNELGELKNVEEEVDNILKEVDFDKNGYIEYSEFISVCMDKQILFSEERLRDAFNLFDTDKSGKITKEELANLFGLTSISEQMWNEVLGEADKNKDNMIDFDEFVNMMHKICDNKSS
For assay [6], the target named is Plasmodium falciparum protein kinase 6 (PK6, PF3D7_1337100) (UniProt Q8IDW1). Description: PfPK6 kinase inhibitors, biochemical, TCAMS library (AID 1159586). To be noted: recombinant PfPK6, Kinase-Glo ATP depletion luminescence.
Chain of Plasmodium falciparum protein kinase 6 (PK6, PF3D7_1337100) (Q8IDW1 1-305): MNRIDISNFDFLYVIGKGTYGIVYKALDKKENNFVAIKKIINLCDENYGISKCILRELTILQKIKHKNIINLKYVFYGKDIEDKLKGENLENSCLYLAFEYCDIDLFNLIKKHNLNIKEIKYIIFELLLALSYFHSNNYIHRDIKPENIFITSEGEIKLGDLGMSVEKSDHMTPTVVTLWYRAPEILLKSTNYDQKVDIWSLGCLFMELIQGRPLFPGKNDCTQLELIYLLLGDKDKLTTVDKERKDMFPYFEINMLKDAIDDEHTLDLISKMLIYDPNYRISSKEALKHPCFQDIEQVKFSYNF
For assay [7], the target named is Protein kinase 7 (PK7), Plasmodium falciparum 3D7 (PF3D7_0213400) (UniProt Q7YTF7). As to the kind of experiment: inhibition of Plasmodium PK7 catalytic activity – biochemical, TCAMS antimalarial set, Kinase-Glo luminescence (AID 1159587). To be noted: recombinant PfPK7, Kinase-Glo ATP depletion luminescence.
Chain of Protein kinase 7 (PK7), Plasmodium falciparum 3D7 (PF3D7_0213400) (Q7YTF7 1-343): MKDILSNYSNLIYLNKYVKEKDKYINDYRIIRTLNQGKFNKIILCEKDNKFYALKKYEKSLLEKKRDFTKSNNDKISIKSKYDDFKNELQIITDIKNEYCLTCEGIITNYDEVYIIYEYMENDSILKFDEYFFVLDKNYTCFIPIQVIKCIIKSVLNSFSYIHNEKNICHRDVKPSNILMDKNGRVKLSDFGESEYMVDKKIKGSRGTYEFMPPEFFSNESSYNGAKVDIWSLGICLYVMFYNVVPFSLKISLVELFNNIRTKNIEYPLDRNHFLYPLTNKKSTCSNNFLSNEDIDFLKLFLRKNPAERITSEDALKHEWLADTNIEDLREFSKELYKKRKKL
Assay [8] deals with Calcium-dependent protein kinase 4 (Plasmodium falciparum (isolate 3D7)) (UniProt Q8IBS5). As to the kind of experiment: PfCDPK4 kinase inhibitors, biochemical, TCAMS library (AID 1159588; cut-off not given, nearly all actives have IC50 up to about 0.91 µM). To be noted: recombinant PfCDPK4, Kinase-Glo ATP depletion luminescence.
Chain of Calcium-dependent protein kinase 4 (Plasmodium falciparum (isolate 3D7)) (Q8IBS5 whole entry, looked up): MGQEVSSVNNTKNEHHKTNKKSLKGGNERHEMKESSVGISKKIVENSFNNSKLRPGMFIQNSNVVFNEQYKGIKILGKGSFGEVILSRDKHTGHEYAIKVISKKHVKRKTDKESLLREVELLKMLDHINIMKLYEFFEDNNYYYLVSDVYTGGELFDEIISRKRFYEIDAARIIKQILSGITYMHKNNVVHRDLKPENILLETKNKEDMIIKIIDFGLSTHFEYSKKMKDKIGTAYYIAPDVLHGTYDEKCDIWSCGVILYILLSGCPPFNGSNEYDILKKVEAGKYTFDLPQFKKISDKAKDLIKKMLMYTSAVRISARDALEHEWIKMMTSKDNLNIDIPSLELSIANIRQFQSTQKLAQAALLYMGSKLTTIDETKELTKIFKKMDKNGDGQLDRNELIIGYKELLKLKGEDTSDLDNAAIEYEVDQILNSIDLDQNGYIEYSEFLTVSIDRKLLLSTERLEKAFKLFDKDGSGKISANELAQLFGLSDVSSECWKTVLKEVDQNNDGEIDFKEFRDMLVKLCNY

What is called inhibition is the relative decrease from the control value, in per cent.

Unmarked numbers belong to inactive results. For part of these data: Potency and affinity values are given separately. Calls of active or inactive are those of the source. Unless noted, the rule behind the calls is not given here.

Chain of L-lactate dehydrogenase (Plasmodium falciparum (isolate CDC / Honduras)) (Q27743 whole entry, looked up): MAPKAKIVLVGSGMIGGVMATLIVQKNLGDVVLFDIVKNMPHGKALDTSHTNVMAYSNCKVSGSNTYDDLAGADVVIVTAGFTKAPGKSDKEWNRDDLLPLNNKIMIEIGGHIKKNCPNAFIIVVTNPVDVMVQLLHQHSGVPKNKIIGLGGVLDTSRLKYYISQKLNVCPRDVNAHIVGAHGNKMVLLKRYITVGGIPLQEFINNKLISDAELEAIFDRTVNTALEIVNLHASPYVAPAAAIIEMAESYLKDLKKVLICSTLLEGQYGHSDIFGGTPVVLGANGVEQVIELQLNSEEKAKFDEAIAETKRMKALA

As for `COc1ccc(C(=O)C2CCN(CCCCNC(=O)c3ccc(NC(=O)c4cc(Cl)cc(Cl)c4)cc3)CC2)cc1`, the growth inhibition in assay [1] was 84% (active); in assay [4], 100% (active). In addition, the inhibition in assay [2] is 35%; in assay [3], 5%. Further, the result in assay [5], in assay [6], in assay [7] and in assay [8] was inactive.

Take `Cc1cc2c(cc1C(F)(F)F)N(C(=O)Nc1cc(C(=O)NCCN(C)C)cc(C(F)(F)F)c1)CC2`: the values for the growth inhibition in assay [1] and in assay [4] were 50% (active) and 100% (active), respectively. Moreover, the inhibition in assay [2] is 19%; in assay [3], -7%. Further, the outcome in assay [5], in assay [6], in assay [7] and in assay [8] was inactive.

Turning to `Cc1sc(N2CCN(C)CC2)nc1C(=O)Nc1ccc(F)cc1C(F)(F)F`, the growth inhibition in assay [1] is 63% (active); in assay [4], 92% (active). In addition, the inhibition is 7% in assay [2] and 4% in assay [3]. Further, the outcome in assay [5], in assay [6], in assay [7] and in assay [8] was inactive.

In the case of `C=CCc1cc(Br)ccc1OCCCOc1c(N)nc(N)nc1N`, the growth inhibition is 0% in assay [1] and 92% (active) in assay [4]. Moreover, the inhibition was 47% in assay [2] and 4% in assay [3]. The outcome in assay [5], in assay [6], in assay [7] and in assay [8] was inactive.

Take `CN(C(=O)Nc1ccc(F)cc1)C1CCN(CCCCCNC(=O)/C=C/c2ccc(Cl)c(Cl)c2)CC1`: the growth inhibition in assay [1] was -3%; in assay [4], 89% (active). Besides, the inhibition in assay [2] was 38%; in assay [3], -5%. Further, the outcome in assay [5], in assay [6], in assay [7] and in assay [8] was inactive.

Turning to `Fc1ccc2nc(-c3cccc(-c4cccc(CNCCc5ccncc5)c4)c3)[nH]c2c1`, the growth inhibition in assay [1] was 88% (active); in assay [4], 100% (active). Also, the inhibition in assay [2] is 22%; in assay [3] it was 2%. Moreover, the outcome in assay [5], in assay [6], in assay [7] and in assay [8] was inactive.

Regarding `NC(N)=NC(=O)Nc1cc(Br)c(Cl)c(Br)c1`, the growth inhibition in assay [1] is 83% (active); in assay [4], 101% (active). Besides, the figures for the inhibition in assay [2] and in assay [3] were 0% and 4%, respectively. Also, the result in assay [5], in assay [6], in assay [7] and in assay [8] was inactive.

For `Cc1ccc(F)c(OCC2CCCN(c3ccc(C(=O)NC4CC4)cn3)C2)c1` (stereo not drawn), the results for the growth inhibition in assay [1] and in assay [4] were 94% (active) and 96% (active), respectively. Further, the inhibition in assay [2] was 3%; in assay [3], -3%. Moreover, the outcome in assay [5], in assay [6], in assay [7] and in assay [8] was inactive.

`CN(C)CCNC(=O)c1ccc2c(c1)n(C1CCN(S(=O)(=O)c3ccc(-c4ccccc4)cc3)CC1)c(=O)n2CC1CCCCC1`: the growth inhibition in assay [1] is 66% (active); in assay [4] it was 100% (active). The results for the inhibition in assay [2] and in assay [3] were 47% and -2%, respectively. Moreover, the outcome in assay [5], in assay [6], in assay [7] and in assay [8] was inactive.

As for `CC(Cc1ccc(NC(=O)c2ccc(NCCc3ccccc3)cc2)cc1)NCCc1cccc(Cl)c1` (stereo not drawn), the growth inhibition in assay [1] was 1%; in assay [4] it was 92% (active). For the same compound, the results for the inhibition in assay [2] and in assay [3] were 25% and 4%, respectively. Moreover, the outcome in assay [5], in assay [6], in assay [7] and in assay [8] was inactive.

Consider `O=C(c1cc2cccc([N+](=O)[O-])c2[nH]1)N1CCC(CCN2CCC(c3c[nH]c4ccccc34)CC2)CC1`, for which the growth inhibition is 24% in assay [1] and 89% (active) in assay [4]. Further, the inhibition in assay [2] is 45%; in assay [3], 1%. The result in assay [5], in assay [6], in assay [7] and in assay [8] was inactive.

Take `Cc1cc(N)cc2[nH]c(-c3ccc(N)cc3)nc12`: the growth inhibition in assay [1] was 75% (active); in assay [4] it was 96% (active). Also, the inhibition in assay [2] was -7%; in assay [3], -11%. Moreover, the outcome in assay [5], in assay [6], in assay [7] and in assay [8] was inactive.

Turning to `c1ccc2c(c1)CN(CC1CCOCC1)CC1(CCN(Cc3c[nH]c4cnccc34)CC1)O2`, the values for the growth inhibition in assay [1] and in assay [4] were 7% and 99% (active), respectively. The inhibition in assay [2] is 21%; in assay [3], -3%. Further, the outcome in assay [5], in assay [6], in assay [7] and in assay [8] was inactive.

Turning to `COc1cc(OC)cc(-c2nc3c(C#N)c(OCCN(C)C)ccc3[nH]2)c1`, the values for the growth inhibition in assay [1] and in assay [4] were 25% and 99% (active), respectively. The inhibition in assay [2] was 4%; in assay [3], -3%. Moreover, the outcome in assay [5], in assay [6], in assay [7] and in assay [8] was inactive.

Regarding `CN(C)c1ccc(CN2CCC(NC(=O)c3ccc(-c4cccc(F)c4)s3)CC2)cc1`, the growth inhibition in assay [1] is 18%; in assay [4] it was 91% (active). Also, the inhibition was 55% (active) in assay [2] and -1% in assay [3]. The outcome in assay [5], in assay [6], in assay [7] and in assay [8] was inactive.

Turning to `CC1CN(C(=O)c2sc3ccccc3c2Cl)CC(C)O1` (stereo not drawn), the growth inhibition in assay [1] is 98% (active); in assay [4], 101% (active). Besides, the results for the inhibition in assay [2] and in assay [3] were -5% and 3%, respectively. The result in assay [5], in assay [6], in assay [7] and in assay [8] was inactive.

With `CCCC(=O)Nc1ccc(Nc2nc(C)cc(N3CCCC3)n2)cc1`, the results for the growth inhibition in assay [1] and in assay [4] were 46% and 100% (active), respectively. Also, the inhibition in assay [2] was 31%; in assay [3], 4%. Also, the outcome in assay [5], in assay [6], in assay [7] and in assay [8] was inactive.

As for `CCCNC[C@@H](O)[C@H](Cc1ccccc1)NC(=O)c1cc(NCC)cc(N2CCCCS2(=O)=O)c1`, the growth inhibition in assay [1] was 74% (active); in assay [4], 97% (active). Besides, the inhibition in assay [2] is 0%; in assay [3], -3%. Besides, the result in assay [5], in assay [6], in assay [7] and in assay [8] was inactive.

On to `CC(C)COc1ccc(C(O)C(CN2CCCCC2)c2ccccc2)cc1` (stereo not drawn), for which the growth inhibition is 89% (active) in assay [1] and 93% (active) in assay [4]. Further, the inhibition was 11% in assay [2] and -11% in assay [3]. The result in assay [5], in assay [6], in assay [7] and in assay [8] was inactive.

Regarding `O=C(/C=C/c1ccc(Cl)c(Cl)c1)NCCCCCN1CC[C@H](NC(=O)/C=C/c2ccccc2)C1`, the growth inhibition is 1% in assay [1] and 93% (active) in assay [4]. For the same compound, the results for the inhibition in assay [2] and in assay [3] were 10% and 1%, respectively. For the same compound, the outcome in assay [5], in assay [6], in assay [7] and in assay [8] was inactive.

For the compound `Cc1cc(N2CCN(CC3CCN(C)CC3)CC2)nc(Nc2ccc(Br)cc2)n1`, the growth inhibition in assay [1] and in assay [4] was 100% (active) in each case. The results for the inhibition in assay [2] and in assay [3] were 31% and 5%, respectively. For the same compound, the result in assay [5], in assay [6], in assay [7] and in assay [8] was inactive.

(Values after PubChem BioAssay.)
